# Measured values: PubChem BioAssay AID1745849 (National Center for Advancing Translational Sciences (NCATS), 2022)
# The campaign covered roughly 2,100 compounds. About 320 (15%) were called active. Inconclusive results (about 52%) are left out. Calls come from the whole dose curve; as a rule, active = well fitted cell-killing curve with a large enough effect; inconclusive = small, poorly fitted or top-dose-only effect, or effect the other way; inactive = flat fitted curve, though single readings scatter. The list shows a part of the results. A call without a number means that no potency is given here.
# Assay: Viability Counterscreen for CMV-Luciferase Assay of Inhibitors of ATXN expression; note: nearly all actives have a fitted effect of over 55% in size
# Conditions: HEK-293 CMV-luciferase cells viability, protease fluorescence, 24 h
# How it was run: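 HEK-293 cells stably expressing a CMV-luciferase reporter were exposed to compounds at several concentrations for 24 hr at 37 degree C. Viability was read as Gly-Phe-AFC fluorescence (25 uM final, 30 min). SteadyGlo luminescence was then measured after 5 min.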
# Potency is the fitted concentration of half-maximal effect.
row,Structure (SMILES),Potency
1,CCCCNC(=NCc1cccc(C(F)(F)F)c1)Nc1ccccc1,inactive
2,Cc1ccc2c(Cl)cc(Cl)c(OCC(=O)Nc3cc(S(=O)(=O)N(C)C)ccc3C)c2n1,inactive
3,CCN(CC)S(=O)(=O)c1ccc(C)c(NC(=S)N2CCN(c3ccccn3)CC2)c1,inactive
4,CC[C@H]1CN2CCc3cc(OC)c(OC)cc3C2C[C@@H]1C[C@H]1NCCc2cc(OC)c(OC)cc21 (some centres not stated),0.316 µM (active)
5,Cn1c(=O)c(C#N)c(-c2ccc(F)cc2)c2cc(C(=O)c3cc(Cl)cc(Cl)c3O)cnc21,inactive
6,COc1ccc2c(Cl)c(C(=O)NN)sc2c1,inactive
7,O=C(N/N=C\c1cc(Br)ccc1O)c1ccc(S(=O)(=O)N2CCCCC2)cc1,inactive
8,CCOC(=O)N1CCN(Cc2cc(Cl)c3cccnc3c2O)CC1,inactive
9,COc1cccc(C(=O)Oc2c(CN3CCOCC3)cc(Cl)c3cccnc23)c1,inactive
10,CCN(CC)S(=O)(=O)c1ccc(N/N=C/c2cc(OC)ccc2O)nc1,inactive
11,O=[N+]([O-])c1ccc(O)c(/C=N\N=C2c3ccccc3-c3ccccc32)c1,10 µM (active)
12,Cn1cccc1/C=N/N1CCN(Cc2ccccc2Cl)CC1,inactive
13,CCSc1nc2ccccc2n1C(=O)/C=C\c1ccc(OC)c(OC)c1,4.47 µM (active)
14,CC(C)C(=O)NC(c1ccccc1)c1cc([N+](=O)[O-])c2cccnc2c1O (configuration not stated),20 µM (active)
15,CCN(CC)CCNc1ccnc2cc(Cl)ccc12,inactive
16,CC(C)N(C(=O)COC(=O)c1ccccc1C(=O)c1ccc(Cl)c([N+](=O)[O-])c1)C(C)C,inactive
17,Cc1c(N/N=C(\C#N)C(=O)c2ccccc2)c(=O)n(-c2ccccc2)n1C,11.2 µM (active)
18,CN(c1ccc(OCC(=O)N2CCN(c3ccc(F)cc3)CC2)cc1)S(=O)(=O)c1cccs1,inactive
19,O=c1c2c(nc3c(-c4cccc(Br)c4)c[nH]n13)CCCC2,10 µM (active)
20,CCn1c2ccccc2c2cc(NC(=O)COC(=O)c3ccccc3F)ccc21,inactive
21,CC[n+]1c(/C=C/c2c[nH]c3ccccc23)ccc2cc(C)ccc21,12.6 µM (active)

row,Structure (SMILES),Potency
1,N#Cc1c(NCCN)nc(-c2ccco2)c2c1CCCC2,inactive
2,O=C(NN=C1CCCC1)c1cc(-c2ccc(F)cc2)nc2ccccc12,inactive
3,COc1ccc(OCCNC(=O)C2(C)CCN2Cc2ccc3ccccc3c2)cc1 (configuration not stated),inactive
4,Cc1ccc(C)c(OCCCC(=O)Nc2nccs2)c1,inactive
5,O=C(Nc1cccc(Br)c1)Oc1cccc2cccnc12,inactive
6,COc1ccc(C(=O)Nc2nc(-c3ccc(S(=O)(=O)N4CCOCC4)cc3)cs2)cc1,inactive
7,CC1(C)Cc2c(c(-c3ccco3)nc3sc4c(NCCN5CCOCC5)ncnc4c23)CO1,inactive
8,O=C(/C=C/c1ccc(Cl)cc1)Nc1ccc(CN2CCOCC2)cc1,inactive
9,COc1ccc2c(c1)[nH]c1c(=O)n(/N=C/C3C(C)C=C(C)CC3C)c(=O)[nH]c12 (configuration not stated),20 µM (active)
10,COc1ccccc1C(=O)Nc1nc(-c2ccc(S(=O)(=O)N3CCOCC3)cc2)cs1,inactive
11,O=C(/C=C\c1ccccc1)NCC(=O)N/N=C/c1ccc(O)cc1O,10 µM (active)
12,CCc1nc2c(OCCOc3ccc(F)cc3)cccn2c1N(C=O)Cc1ccc(OC)cc1,inactive
13,OCCN1CCN(Cc2cc(Cl)c3cccnc3c2O)CC1,inactive
14,NC(=S)n1[nH]c(-c2ccc([N+](=O)[O-])cc2)c(N=Nc2cccc(Cl)c2)c1=O,14.1 µM (active)
15,OC1(c2ccc(Br)cc2)CCNCC1,inactive
16,c1ccc(CNc2nc(-c3ccccn3)nc3ccccc23)cc1,7.94 µM (active)
17,CC(C)Nc1nc(-c2ccccn2)nc(-c2ccccc2)c1C#N,inactive
18,Cc1nn(C)c(C)c1NC(=O)CSc1nc(Cc2ccccc2)nc2c1cnn2-c1ccccc1,inactive
19,CC1(C)Cc2c(c(N3CCOCC3)nc3sc4c(NN)ncnc4c23)CS1,inactive
20,OC[C@@H]1CN(Cc2ccc(-c3ccccc3)cc2)C[C@H](n2cnc3c(Nc4ccccc4)ncnc32)O1,22.4 µM (active)
21,COC(=O)C1=C(C)N(Cc2ccccc2)C(=NCCc2cccnc2)N[C@H]1c1ccc(Br)cc1,20 µM (active)

row,Structure (SMILES),Potency
1,Cc1cccc(/C=N/NC(=O)c2cccc(Cl)c2)n1,inactive
2,CC(=NNC(=O)c1ccncc1)c1ccc(O)cc1O,inactive
3,Cc1nn(-c2ccccc2)c(N2CCCC2)c1/C=N/NC(=O)c1cc2ccccc2cc1O,inactive
4,CCOC(=O)c1cnc(-n2nc(C)cc2C)nc1NNc1cc(C)nc(-c2ccccc2)n1,8.91 µM (active)
5,COc1ccc(NC(=O)c2oc3ccc(S(=O)(=O)N4CCC5(CC4)OCCO5)cc3c2C)cc1,inactive
6,O=C(Cc1ccccc1)N/N=C/c1cc(Br)cc(Br)c1O,inactive
7,O=C(N/N=C/c1cc([N+](=O)[O-])ccc1O)c1c[nH]c2ccccc12,28.2 µM (active)
8,Cc1cc(NC(=O)CSc2nccn2-c2cccc(C)c2C)no1,inactive
9,Cc1nnc(SC(C)C(=O)Nc2ccc(Cl)cn2)n1Cc1ccccc1 (configuration not stated),inactive
10,COc1cccc(NC(=O)/C=C/c2ccc(S(=O)(=O)N3CCOCC3)cc2)c1,inactive
11,CCOC(=O)C(C(C)=O)c1c(Br)c(O)c(O)c2c(C(=O)c3ccc(C)cc3)coc12 (configuration not stated),10 µM (active)
12,CC(C)(C)n1nnnc1C(c1cccs1)N(Cc1ccc(Cl)cc1)CC1CCCO1 (configuration not stated),inactive
13,O=C(N/N=C\c1cc(Cl)ccc1O)c1ccc(S(=O)(=O)N2CCCCC2)cc1,inactive
14,Cc1ccc(-c2nc3ccc(Cl)cn3c2CC(C)(C)C)cc1,inactive
15,O=C(CN1C(=O)c2ccccc2S1(=O)=O)Nc1ncc(Cl)cc1Cl,inactive
16,C/C(=N\NC(=O)C(C)n1nc(C)c([N+](=O)[O-])c1C)c1ccccc1O (configuration not stated),inactive
17,Clc1cccc(-c2nc(NCc3cccnc3)c3ccccc3n2)c1,inactive
18,COc1ccc(Nc2oc(COc3ccccc3OC)nc2C#N)cc1,inactive
19,O=C(Nc1ccc(N2CCOCC2)c(Cl)c1)c1c(F)c(F)c(F)c(F)c1F,inactive
20,Cc1cc(C)c(C)c(OC(=O)c2sc(Cl)nc2C)c1,20 µM (active)
